BCR signal inh = chronic active BCR signaling inhibition; ABC-DLBCL IkBa-CBG/CBR reporter, luminescence ratio, 4 h; Potency, µM (highest dose often 46.1 µM), for the others: at the highest dose activity change, negative = inhibition, actives largely listed as inhibitors; 340,000 compounds, 0.05% hits; active = well fitted inhibition curve with a large enough effect in the signal ratio, with a control signal flat, not every such curve was filed as active; inconclusive = small, poorly fitted or top-dose-only effect, or effect the other way, or a change in a side signal; the % refers to the signal ratio;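 also: potency is read from the fitted curve at half-maximal effect; plate controls were basal doxycycline-induced cells for no effect and cells given 10 µM MG132 for full effect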
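Doxycycline induced both beetle luciferases in TMD8 lymphoma cells; IKK-driven degradation limits the IkappaBalpha-fused green signal, while red luminescence normalises for cell number and nonspecific effects. Compounds tested up to 46 uM, 4 hrs.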
MCF10A rereplic = inducers of DNA re-replication in MCF 10A breast cells. Potency, µM (top dose mostly 46.1 µM), for the others: top-dose activity, positive = re-replication, usual class: activators. 350,000 compounds, 2.9% hits. AID 624296. MCF 10A DNA re-replication, Hoechst nuclear intensity, 48 h; also: potency is read from the fitted curve at half-maximal effect; % of control where 0% means no effect; nearly all actives have a fitted effect of over 50% in size
SW480 rerep = inducers of DNA re-replication in SW480 colon cancer cells | SW480 DNA re-replication, Hoechst DNA content imaging, 48 h | Potency, µM (top dose mostly 46.1 µM), without a hit: at the top dose re-replication activation, most hits filed as activators | 340,000 compounds, 1.8% hits; also: potency is read from the fitted curve at half-maximal effect; % of control where 0% means no effect; nearly all actives have a fitted effect of over 55% in size
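Image-based DNA-content assay: after two days of treatment, nuclei were labelled with the DNA dye Hoechst and imaged, and hits were compounds raising the count of nuclei showing high fluorescence intensity.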
TDP1 cell CPT = growth inhibition of DT40 Tdp1-/-;hTDP1 cells with camptothecin (screen for TDP1 inhibitors) | chicken DT40 Tdp1-/-;hTDP1 cells + 20 nM CPT, ATP luminescence, 48 h | Potency, µM (doses to about 46.2 µM), without a hit: at the top dose activity change, negative = growth inhibition, usual class: inhibitors | 420,000 compounds, 12% hits; also: potency is read from the fitted curve at half-maximal effect; % is scaled to controls: 0 for no effect and ±100 for the full control effect; nearly all actives have a fitted effect of over 55% in size
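Chicken DT40 Tdp1-/- cells complemented with human TDP1, 400 cells/well, exposed to compounds plus 20 nM camptothecin for at least 48 h at 37 C; viability read as ATP content by CellTiter-Glo luminescence.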
TDP1 cell noCPT = qHTS for Inhibitors of human tyrosyl-DNA phosphodiesterase 1 (TDP1): qHTS in cells in absence of CPT; DT40 Tdp1-/- hTDP1 cells, no CPT, ATP luminescence, 48 h; Potency, µM (highest dose often 46.2 µM), inactives show at the top dose activity change, negative = growth inhibition, hits mostly inhibitors; 420,000 compounds, 15% hits; also: potency is read from the fitted curve at half-maximal effect; % is scaled to controls: 0 for no effect and ±100 for the full control effect; nearly all actives have a fitted effect of over 55% in size
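A cellular qHTS used chicken DT40 cells lacking endogenous Tdp1 but carrying stably transfected human TDP1. Compounds were applied without camptothecin, and cell growth kinetics were judged by ATP-dependent luminescence after ≥48 hr.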
IL1B secr inh = inflammasome signaling inhibition, IL-1 beta readout; THP-1 LPS/ATP IL-1B secretion, AlphaLISA, 16 h; active compounds read low; activity change, % at 57.5 µM; 360,000 compounds, 4.7% hits; in the data active = activity change below about -50%; inconclusive = mostly about -30% to -49%; also: % is scaled to controls: 0 for no effect and ±100 for the full control effect
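Secreted IL-1B measured by AlphaLISA bead assay after 16 h compound exposure of THP-1 cells; compounds (final up to 57.5 uM) added 1 h before LPS (250 ng/mL) and ATP (1.25 mM) stimulation; lower signal means less secretion.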
An asterisk follows results filed as active; ? = inconclusive; · = no result given; [ ] = dose if it differs, or a comment. Hits are enriched below; roughly 19% of the tested compounds scored in any of these assays. Unless noted, calls follow the shape of the dose curve; as a rule, active = well fitted curve in the direction sought with a large enough effect; inconclusive = small, poorly fitted or top-dose-only effect, or another doubt; inactive = no such curve, though single readings can be large; an effect the other way counts as inactive or inconclusive.

SMILES	BCR signal inh	MCF10A rereplic	SW480 rerep	TDP1 cell CPT	TDP1 cell noCPT	IL1B secr inh
COc1ccc(CNC(=O)O[C@H]2C[C@@H]3C(=O)N(c4ccccc4)C(=O)[C@@H]3[C@@H]3CN(S(=O)(=O)c4ccc(C)cc4)C[C@]23O)cc1OC	·	·	·	-18%	-26%	-17
COc1ccc(OC)c(/C=N/NC(=O)C(=O)N/N=C/c2cc(OC)ccc2OC)c1	·	14%	17%	4%	?	10
COc1ccc(C(=O)N2CCN(S(=O)(=O)c3ccc(Br)cc3)CC2)cc1	3%	-8%	-2%	18µM*	?	3
C=CCn1c(SCc2ccc(Cl)cc2)nc2c1c(=O)[nH]c(=O)n2C	-6%	6%	-2%	?	21µM*	3
CCCn1c2c(c(=N)c3c1CCC3)CCCC2	1%	?	-1%	9.2µM*	5.2µM*	-25
CCOCCCn1c(SCc2ccccc2)nnc1-c1ccncc1	9%	-1%	-9%	7%	-15%	-3
CCOc1ccccc1CNC(=O)CCCn1nc(C)c2sc3ccccc3c2c1=O	·	·	·	-21%	?	·
O=C(Nc1ccc(Cl)cc1C(=O)Nc1ccccn1)c1ccco1	-1%	-3%	-12%	-22%	?	-52*
COc1ccc(NC(=O)CSc2nccn2Cc2ccco2)cc1	?	-1%	2%	-13%	?	-7
CC(C)C(C(=O)NC1CCCC1)N1CCN(c2ncccc2C#N)CC1 (centres undefined)	·	·	·	-1%	1%	-11
Cc1nc2cc(NC(=O)C3CC34CCN(Cc3ccc(O)c(Cl)c3)CC4)ccc2s1 (centres undefined)	·	·	·	6%	-13%	·
CS(=O)(=O)N1CCCCC1c1cc(C(=O)Nc2ccccc2Cl)no1 (centres undefined)	·	·	·	-22%	-27%	?
CC(C)Oc1ccc(CCN=C(N)N=C(N)N)cc1Cl	12%	10%	-44%	10µM*	12µM*	-18
Cc1ccc(-c2nnc(N3CCN(C(=O)CN4CCOCC4)CC3)c3ccccc23)cc1	2%	8%	1%	-27%	16µM*	-22
O=C(CSc1nc2nn(-c3ccccc3)c(=O)c-2c2n1CCCCC2)Nc1ccc(F)cc1F	0%	5%	4%	3%	19%	-56*
CC1(C(=O)NS(=O)(=O)C2CC2)CCCN(C(=O)c2ccccc2)C1 (centres undefined)	·	·	·	5.2µM*	2.1µM*	3
O=C(NCc1ccccc1)C1Nc2ccc(OC(F)(F)F)cc2C2C=CCC12 (centres undefined)	·	?	11%	23µM*	?	13
COC(=O)C1(C(=O)OC)C[C@H](/C=C/c2ccccc2)N(Cc2ccccc2OC)[C@@H]1c1cccs1	·	·	·	26µM*	23µM*	-1
O=C1CCc2cc(S(=O)(=O)N3CCCCC3)cc3c2N1CC3	0%	-21%	-7%	-6%	-7%	27
Cc1ccc(-n2ncc3c(N4CCC(C(N)=O)CC4)ncnc32)c(C)c1	-1%	0%	-10%	?	1%	-18
O=C(Nc1nccs1)c1ccc(-c2cccc([N+](=O)[O-])c2)o1	?	2%[9.22 µM]	-6%	-27%	?	32
Cc1ccc(/C=C2\Sc3ccccc3C2=O)s1	?	23µM*	9%	?	?	12
COc1cccc(Cn2cnc3c(NS(=O)(=O)c4ccc(Cl)cc4Cl)c(C)c(C)cc32)c1	?	?	5%	?	?	-11
COc1ccc(C(c2nnnn2Cc2ccccc2)N2CCN(C/C=C/c3ccccc3)CC2)cc1 (centres undefined)	·	·	·	?	15µM*	?
CC(C)(C)n1cnc2cc(NCc3ccccc3Cl)ccc21	·	·	·	?	15µM*	·
SMILES	BCR signal inh	MCF10A rereplic	SW480 rerep	TDP1 cell CPT	TDP1 cell noCPT	IL1B secr inh
CC1(C(=O)NCc2ccccc2)CN(S(C)(=O)=O)CC(=O)N1CCc1c[nH]c2ccccc12 (centres undefined)	·	·	·	13µM*	7%	10
COC(=O)C[C@@H]1CC[C@@H](NS(=O)(=O)c2ccc(OC)cc2)[C@@H](CO)O1	·	·	·	0%	0%	23
Cc1cccc(C)c1NC(=O)C(C1CC1)n1c(-c2ccc(C(F)(F)F)cc2)nc2ccccc21 (centres undefined)	·	·	·	?	18µM*	0
CCN(CC(O)Cn1c2ccccc2c2ccccc21)S(=O)(=O)c1ccc(C)cc1 (centres undefined)	?	?	?	29µM*	?	?
O=C(NC1CCCCC1)C(c1ccncc1)N(Cc1ccc2c(c1)OCO2)C(=O)c1cnsn1 (centres undefined)	-19%	-6%	?	?	?	9
CC1CCCN(CCCCOc2cccc(Br)c2)C1 (centres undefined)	-14%	28%	0%	4%	?	0
CC(=O)Nc1ccc(-c2ccnc3c2CC(C(=O)Nc2cccc(C(C)=O)c2)O3)cc1 (centres undefined)	·	·	·	?	15µM*	-27
O=C1N/C(=C/c2ccc(N3CCOCC3)o2)C(=O)N1c1ccccc1	?	3.7µM*	8.2µM*	12µM*	9.2µM*	-104*
CC(=O)c1c(N2CCOCC2)nc2ccc(Cl)cc2c1-c1ccccc1	-1%	15µM*	-11%	-18%	-27%	0
COc1ccc(OC)c(N(CC(=O)Nc2cccnc2)S(=O)(=O)c2ccc(OC)c(OC)c2)c1	3%	0%	-4%	?	?	-13
CC(=O)c1cc(F)c(N2CCCC2)cc1C	-1%	0%	1%	21µM*	21µM*	-13
O=C(NCCN1CCOCC1)c1ccc(NS(=O)(=O)c2cccc([N+](=O)[O-])c2)cc1	5%	4%	7%	-2%	17%	2
CNc1ncnc2c1ncn2[C@H]1CN(Cc2cccs2)C[C@@H](CO)O1	·	·	·	1%	1%	26
O=[N+]([O-])c1ccc(Sc2ncccn2)c([N+](=O)[O-])c1	?	18µM*	?	0.82µM*	0.92µM*	·
Cn1nnnc1SCCNCc1ccccc1OCc1ccc(F)cc1	0%	0%	-6%	-7%	-11%	32
CCOC(=O)c1c(NC(=O)C(C)Sc2nnc(C)c(=O)[nH]2)sc2c1CCCC2 (centres undefined)	?	11%	11%	2%	-17%	30

Assay outcomes from PubChem BioAssay.
